# Compound activity as filed in PubChem BioAssay.
# Only a selection was taken, and hits are over-represented in it overall.
# ST2 inh – inhibitors of human ST2 (IL1RL1) binding to IL-33 | Q01638 | AlphaLISA ST2-Fc/biotin-IL-33 interaction, 1 h | inhibition, % for hits at 17 µM | 78,000 tested, 2.3% active | AID 1259354; in the data active = inhibition above about 30%
# Target sequence (Q01638 whole entry, looked up): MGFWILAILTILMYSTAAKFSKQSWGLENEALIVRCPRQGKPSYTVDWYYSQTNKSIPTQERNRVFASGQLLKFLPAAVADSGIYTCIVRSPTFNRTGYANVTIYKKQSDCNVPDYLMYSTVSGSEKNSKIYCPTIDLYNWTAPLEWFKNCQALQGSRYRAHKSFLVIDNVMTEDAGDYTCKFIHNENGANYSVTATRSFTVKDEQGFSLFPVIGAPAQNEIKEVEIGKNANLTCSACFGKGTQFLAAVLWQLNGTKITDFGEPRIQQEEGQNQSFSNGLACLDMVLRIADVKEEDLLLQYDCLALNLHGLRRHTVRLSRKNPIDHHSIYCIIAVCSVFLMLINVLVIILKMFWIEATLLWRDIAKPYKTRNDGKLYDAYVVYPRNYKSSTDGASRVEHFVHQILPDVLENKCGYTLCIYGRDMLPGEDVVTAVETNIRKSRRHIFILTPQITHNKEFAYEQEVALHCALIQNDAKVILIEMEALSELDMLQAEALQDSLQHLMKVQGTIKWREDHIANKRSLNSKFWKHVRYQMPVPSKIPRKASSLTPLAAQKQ
# Numbers without * were called inactive; i = inactive.
SMILES,ST2 inh
Cc1ccc(NC(=O)Cn2c(Br)nc3c2c(=O)n(C)c(=O)n3C)cc1,i
NC(=O)c1nnn(-c2nonc2N)c1-c1cccc([N+](=O)[O-])c1,i
CC(C)c1nc2cc(C(=O)N3CCNC(=O)C3Cc3ccccc3)ccc2o1 (configuration not stated),i
O=C(c1cc(-c2ccccc2)n[nH]1)N1CC(=O)N(C2CCCCC2)CC(OCc2cccnc2)C1 (configuration not stated),i
CCn1c(CC2CCN(S(=O)(=O)c3cccs3)CC2)nn(C)c1=O,i
O=[N+]([O-])c1cc([N+](=O)[O-])c2c(OCc3ccccc3)nsc2c1,43%*
CCC(C)n1c(=N)c(C#N)cc2c(=O)n3ccccc3nc21 (configuration not stated),39%*
CC(=O)N1CCC(C(=O)NC2CC(C)(C)Oc3cc(C)ccc32)CC1 (configuration not stated),i
O=C1c2c(O)cc(O)cc2OC(c2ccc(O)c(O)c2)C1O (configuration not stated),i
CC1=C[C@@H](CN2CCN(CCO)CC2)[C@H](C(C)C)C[C@H]1Cc1nnc(-c2cccnc2)o1,i
Cc1ccc2c(c1[N+](=O)[O-])C(=O)c1ccccc1C2=O,i
COc1ccc(-c2noc(CN3CCCC(c4ccc(Cl)cc4)C3)n2)c(OC)c1OC (configuration not stated),i
O=C(CCN1CCOCC1)NC1CCCN(C2CCCCCC2)C1 (configuration not stated),i
COc1ccccc1/C=C1/SC(N2CCN(C)CC2)=NC1=O,i
O[C@@H]1CN(Cc2cccc3c2OCO3)CC[C@H]1c1ccc(F)cc1,i
COc1ccc(N2CCN(C(=O)c3cn(C)c(=O)c4cc(OC)c(OC)cc34)CC2)cc1,46%*
N#C/C(=C/C=C/c1ccccc1)c1nc(-c2ccc(F)cc2)cs1,40%*
CN(C)c1ccc(-c2nnc([C@H]3CCN(Cc4cccnc4)C3)o2)cc1,i
COC(=O)C1=C(C)Nc2nc(SCc3ccccc3F)[nH]c(=O)c2C1c1cccnc1 (configuration not stated),i
Cc1ccc(NC(=O)Cn2c(C)nc3ccccc32)cc1,i
Cc1cc(C)nc(NS(=O)(=O)c2ccc(NC(=O)c3ccc(-c4ccccc4)cc3)cc2)n1,i
CC1=C(C(=O)OC(C)(C)C)C(c2cccnc2)C(C#N)=C(N)O1 (configuration not stated),i
COc1cc(OC)cc(C(=O)Nc2nc3ccc4sc(C)nc4c3s2)c1,i
CC(=O)n1cc(C(C[N+](=O)[O-])SCCN)c2ccccc21 (configuration not stated),30%*
COc1ccc(CNC(=O)[C@H]2O[C@H](CCN3CCN(c4ccccc4)CC3)CC[C@@H]2O)cc1,i
SMILES,ST2 inh
O=C1NC(=Nc2ccccn2)SC1Cc1ccc(F)cc1 (configuration not stated),i
NC1=NCCN1c1ccccc1,i
Nc1nnc(/C=C/c2cccc([N+](=O)[O-])c2)s1,i
CCN1CCc2c(sc(NC(=O)c3ccc(C)c(C)c3)c2C(=O)OC)C1,i
Cc1cc(C)nc(N=C(N)Nc2ccc(C)c(C)c2)n1,i
COc1ccc(/C=c2\sc3nc4ccccc4n3c2=O)cc1O,50%*
COc1cc(C(=O)Nc2ccc(O)c(C)c2)cc(OC)c1OC,i
COc1ccc(-c2cc(C(F)(F)F)nc(S[C@H]3C[C@H](O)[C@@H]4OC[C@H]3O4)n2)cc1OC,i
O=C(N[C@H]1CO[C@H]2[C@@H]1OC[C@@H]2n1nnnc1-c1ccc2c(c1)OCO2)C1CCCCC1,i
CC(C)C1(O)C=C2C(=O)CC3C(C)(C(=O)O)CCCC3(C)C2CC1 (configuration not stated),30%*
Cc1cccc(/C=C2\N=C(c3ccccc3[N+](=O)[O-])OC2=O)c1,i
Cn1c(=O)c2nc3ccc(N)cc3nc2n(C)c1=O,i
Brc1ccc(-c2cn3ccc4ccccc4c3n2)cc1,i
O=C(Nc1ccccc1F)c1cc2c(=O)n3ccccc3nc2s1,i
Cn1c(=O)n(C)c2cc(CNC(=O)Cc3c[nH]c4ccccc34)ccc21,30%*
C=C(C)COc1cccc(C(=O)NCc2cncn2CC)c1,i
N#Cc1c(N)n(CCN2CCOCC2)c2nc3ccccc3nc12,36%*
CC1=C[C@@H](CNC(=O)c2ccco2)[C@H](C(C)C)C[C@H]1CC(=O)NCc1ccc(C#N)cc1,i
CN(C)c1ccc(C(=O)N[C@H]2CO[C@H]3[C@@H]2OC[C@@H]3n2nnnc2Oc2ccc(-n3ccnc3)cc2)cc1,i
CC(C)c1ccc(Nc2c(-c3ccco3)nc3ccccn23)cc1,i
CCC(=O)c1ccccc1NC(=O)c1ccccc1Br,i
Cc1nc2ccccc2n1C(=O)c1ccccc1[N+](=O)[O-],i
CC(C)Oc1ccc(C(O)=C2C(=O)C(=O)N(c3nccs3)C2c2ccc([N+](=O)[O-])cc2)cc1 (configuration not stated),35%*
COc1ccccc1CN1CCSCC1,i
Cc1nc2ccccc2c(=O)n1CCCO,i
SMILES,ST2 inh
Cc1ccc(Cl)cc1N1CCN(C(=O)C(NS(=O)(=O)c2cccs2)C(C)C)CC1 (configuration not stated),i
O=C1NCC2(CCCN(C(=O)CCN3C(=O)COc4ccccc43)C2)O1 (configuration not stated),i
COc1ccc(C2(CNC(=O)c3ccc([N+](=O)[O-])cc3)CCCC2)cc1,i
CCn1cnc2cc(NCc3ccc(OC)c(OC)c3)ccc21,i
Clc1ccccc1-n1ncnc1-c1ccc(Br)cc1,i
CC(=O)Oc1ccc2c(=O)c(Oc3ccccc3)coc2c1C,i
CC(C)c1[nH]nc2c1C(c1cccc(Cl)c1Cl)C(C#N)=C(N)O2 (configuration not stated),i
CC1=C[C@@H](CNC(=O)NC2CCCCC2)[C@H](C(C)C)C[C@H]1CC(=O)O,i
CC1CCC(C(=O)NC(C(=O)NCCCN2CCCC2=O)C(C)C)CC1 (configuration not stated),i
COc1ccc(NC(=O)C2CCN(c3ccc(-c4cccs4)nn3)CC2)c(OC)c1,i
O=C(Nc1ccc(I)cc1)c1ccc([N+](=O)[O-])cc1,i
NN(Cc1ccccc1)c1ccccc1,37%*
CCc1cc2c(=O)oc(-c3ccccc3C)nc2s1,33%*
C=CCNC(=O)N[C@H]1[C@H](O)[C@@H](N2CCN(c3ccccc3OC)CC2)[C@@H]2OC[C@H]1O2,i
Cc1cc(F)ccc1NC(=O)C(C)NC(=O)Cc1nonc1C (configuration not stated),i
CC1CCCCN1S(=O)(=O)c1ccc2[nH]c(=O)cc(C(=O)NCCCN3CCCC3)c2c1 (configuration not stated),i
COc1cc(F)ccc1-c1c(-c2ccccc2)ncn1CC1CCOCC1,i
Clc1ccc(-c2csc(=Nc3ccccc3)n2CCCN2CCOCC2)cc1,64%*
NC(=O)c1ccccc1NC(=O)c1cccc(C(=O)Nc2ccccc2C(N)=O)c1,30%*
O=c1c2c(-c3ccc(Br)cc3)csc2ncn1-c1ccccc1,i
CN1CCC(n2cnc(-c3ccccc3)c2-c2cccc3cccnc23)CC1,30%*
O=C1S/C(=C\c2ccc(Cl)cc2Cl)C(=O)N1CN1CCOCC1,i
